# Measurements reported in PubChem BioAssay (Tox21).
# Several values for one entry are separate records, joined by “and”; a condition that tells them apart may be missing. Identical values can stand only once. Activity calls are given as the source filed them. Entries that show only a call come without a potency. Unless noted, calls come from the whole dose curve; as a rule, active = well fitted curve in the direction sought with a large enough effect in the repeat runs; inconclusive = weak or mixed curves; inactive = flat fitted curve, though single readings scatter.
# Experiments:
# [1] = qHTS assay to test for compound auto fluorescence at 535 nm (green) in HEK293 cells (AID 720680); note: potency is the fitted concentration of half-maximal effect
# [2] = qHTS assay to test for compound auto fluorescence at 460 nm (blue) in HEK293 cell free culture (AID 720681)
# Method in brief: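 Blue fluorescence (Ex 405/Em 460 nm, triamterene-equivalent) was read immediately after pin transfer of compound or DMSO into medium (DMEM, 10% FBS) without cells.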
# [3] = qHTS assay to test for compound auto fluorescence at 535 nm (green) in HEK293 cell free culture (AID 720682); note: potency is the fitted concentration of half-maximal effect
# Method in brief: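 DMEM + 10% FBS, cell-free; cpd or DMSO pinned in; Ex485/Em535 read; output as fluorescein-equivalent signal.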
# [4] = qHTS assay to test for compound auto fluorescence at 590 nm (red) in HEK293 cell free culture (AID 720683); note: potency is the fitted concentration of half-maximal effect
# Method in brief: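 Red-channel autofluorescence of compounds in culture medium (DMEM, 10% FBS), no cells, measured at 540/590 nm. Rose Bengal sodium is the reference fluorophore for equivalence.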
# [5] = qHTS assay to test for compound auto fluorescence at 590 nm (red) in HepG2 cell free culture (AID 720684); note: potency is the fitted concentration of half-maximal effect
# Method in brief: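 Plate contents were MEM with 10% FBS plus test compound or DMSO, no cells. Fluorescence was recorded with 540 nm excitation and 590 nm emission.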
# [6] = qHTS assay to test for compound auto fluorescence at 535 nm (green) in HepG2 cell free culture (AID 720686); note: potency is the fitted concentration of half-maximal effect
# [7] = qHTS assay to test for compound auto fluorescence at 460 nm (blue) in HepG2 cells (AID 720687)
# Method in brief: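 Blue-channel autofluorescence (Ex/Em 405/460 nm, triamterene-equivalent) was measured after 1 hr compound exposure at 37 C, 5% CO2. Cells were HepG2, plated overnight at 37 C in MEM plus 10% FBS.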
# [8] = qHTS assay to test for compound auto fluorescence at 460 nm (blue) in HepG2 cell free culture (AID 720685)
# Method in brief: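 Compound (23 nL) or DMSO pinned into cell-free MEM with 10% FBS; blue fluorescence read at 405/460 nm excitation/emission, expressed as auto-fluorescence equivalency to triamterene.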
# [9] = target: Glucocorticoid receptor (Homo sapiens) (UniProt P04150); experiment: qHTS assay to identify small molecule agonists of the glucocorticoid receptor (GR) signaling pathway (AID 720691; active = well fitted activation curve with a large enough effect in the signal ratio in the repeat runs, not every such curve was filed as active; inconclusive = weak or mixed curves, or effect the other way; inactive = no such curve, though single readings can be large or run the other way; the % refers to the signal ratio; note: potency is the fitted concentration of half-maximal effect)
# Method in brief: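 GR-bla HeLa cells carrying a GRE-driven beta-lactamase reporter, exposed to compounds for 18 h at 37 C. Reporter activation read as fluorescence after 2 h with LiveBLAzer B/G FRET substrate at room temperature.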
# [10] = target: Glucocorticoid receptor (Homo sapiens) (UniProt P04150); experiment: qHTS assay to identify small molecule antagonists of the glucocorticoid receptor (GR) signaling pathway (AID 720692; active = well fitted inhibition curve with a large enough effect in the signal ratio in the repeat runs, not every such curve was filed as active; inconclusive = weak or mixed curves, or effect the other way; inactive = no such curve, though single readings can be large or run the other way; the % refers to the signal ratio; note: potency is the fitted concentration of half-maximal effect)
# Method in brief: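 GR-bla HeLa cells carrying a GRE-driven beta-lactamase reporter received compound after 4 h plating, then dexamethasone (5 nM final). After 18 h at 37C, the FRET substrate was loaded for 2 h at room temperature and fluorescence read.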
# Tags give direction and shape of the fitted curve or compound fluorescence and quenching.
# Sequence of Glucocorticoid receptor (Homo sapiens) (P04150 whole entry, looked up): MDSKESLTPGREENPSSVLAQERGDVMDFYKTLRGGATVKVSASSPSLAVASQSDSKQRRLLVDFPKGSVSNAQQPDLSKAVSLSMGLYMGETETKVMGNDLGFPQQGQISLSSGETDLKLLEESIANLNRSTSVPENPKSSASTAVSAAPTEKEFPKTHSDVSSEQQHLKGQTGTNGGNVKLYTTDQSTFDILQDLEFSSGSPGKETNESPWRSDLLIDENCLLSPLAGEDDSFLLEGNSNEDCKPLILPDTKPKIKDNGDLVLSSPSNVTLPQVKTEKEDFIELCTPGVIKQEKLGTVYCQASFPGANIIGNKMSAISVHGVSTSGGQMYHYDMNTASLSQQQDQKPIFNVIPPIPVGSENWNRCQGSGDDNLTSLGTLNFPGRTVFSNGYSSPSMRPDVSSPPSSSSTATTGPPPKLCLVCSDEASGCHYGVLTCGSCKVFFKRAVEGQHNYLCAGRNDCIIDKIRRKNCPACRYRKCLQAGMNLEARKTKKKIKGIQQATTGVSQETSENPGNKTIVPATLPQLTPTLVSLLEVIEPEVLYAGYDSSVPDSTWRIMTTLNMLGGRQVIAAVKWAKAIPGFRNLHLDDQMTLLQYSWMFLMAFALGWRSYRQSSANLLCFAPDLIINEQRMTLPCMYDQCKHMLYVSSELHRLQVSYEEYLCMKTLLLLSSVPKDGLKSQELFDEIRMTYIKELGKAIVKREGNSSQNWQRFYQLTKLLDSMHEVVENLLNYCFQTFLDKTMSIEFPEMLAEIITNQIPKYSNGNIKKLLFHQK
SMILES,Potency [1],Potency [2],Potency [3],Potency [4],Potency [5],Potency [6],Potency [7],Potency [8],Potency [9],Potency [10]
O=C(O)COCCN1CCN(C(c2ccccc2)c2ccc(Cl)cc2)CC1 (stereo unspecified),inactive,inactive,inactive,inactive,inactive,inactive,inactive,,,
Cc1ccc(/C(=C\CN2CCCC2)c2ccccn2)cc1,inactive,inactive,inactive,inactive,inactive,inactive,inactive,,,
CC(C)[C@@H]1CC[C@@H](C)CC1=O,inactive,inactive,inactive,inactive,inactive,inactive,inactive,inactive,,
CCc1cccc2c3c([nH]c12)C(CC)(CC(=O)O)OCC3 (stereo unspecified),inactive,inactive,inactive,inactive,inactive,inactive,inactive,inactive,,
COC(=O)C(C)Oc1ccc(Oc2ncc(C(F)(F)F)cc2Cl)cc1 (stereo unspecified),inactive,inactive,inactive,inactive,inactive,inactive,inactive,inactive,,
C=CCCCCCCCCCC,inactive,inactive,inactive,inactive,inactive,inactive,inactive,inactive,inactive,inactive
Oc1ccc(C(c2ccc(O)cc2)C(Cl)(Cl)Cl)cc1,inactive,inactive,inactive,inactive,inactive,inactive,inactive,inactive,,21.9 µM (active)
CCCCCCOCCOCCO,inactive,inactive,inactive,inactive,inactive,inactive,inactive,inactive,inactive,inactive
[O-]/[N+](=N\O)c1ccccc1,inactive,inactive,inactive,inactive,inactive,inactive,inactive,inactive,,
[Na+],inactive,inactive,inactive,inactive,inactive,inactive,inactive,inactive,inactive,inactive
OC[C@@H](O)[C@@H](O[C@@H]1O[C@H](CO)[C@H](O)[C@H](O)[C@H]1O)[C@H](O)[C@@H](O)CO,inactive,inactive,inactive,inactive,inactive,inactive,inactive,inactive,,
C=CCOC(=O)C(=C)C,inactive,inactive,inactive,inactive,inactive,inactive,inactive,inactive,inactive,inactive
Cc1ccc([N+](=O)[O-])c(C)c1,inactive,inactive,inactive,inactive,inactive,inactive,inactive,inactive,inactive,inactive
Nc1cc([N+](=O)[O-])ccc1C(=O)O,inactive,inactive,inactive,inactive,inactive,inactive,inactive,,,
CC1(C)NC(=O)N(c2ccc([N+](=O)[O-])c(C(F)(F)F)c2)C1=O,inactive,inactive,inactive,inactive,inactive,inactive,inactive,,,
C=CCNCC=C,inactive,inactive,inactive,inactive,inactive,inactive,inactive,inactive,inactive,inactive
NCCOCCO,inactive,inactive,inactive,inactive,inactive,inactive,inactive,inactive,inactive,inactive
CCCN1C=CN(C)C1,inactive,inactive,inactive,inactive,inactive,inactive,inactive,,,
C=CC(C)(O)CCC=C(C)C (stereo unspecified),inactive,inactive,inactive,inactive,inactive,inactive,inactive,inactive,inactive,inactive
C[C@]12C=CC(=O)C=C1CC[C@H]1[C@@H]3C[C@@H](O)[C@](O)(C(=O)CO)[C@@]3(C)C[C@H](O)[C@@]12F,inactive,inactive,inactive,inactive,inactive,inactive,inactive,inactive,301 nM (active) and 61.6 nM (active),
COC(=O)c1ccc(C)cc1,inactive,inactive,inactive,inactive,inactive,inactive,inactive,inactive,inactive,inactive
CC(=O)[C@H]1CC[C@H]2[C@@H]3CC=C4C[C@@H](O)CC[C@]4(C)[C@H]3CC[C@]12C,inactive,inactive,inactive,inactive,inactive,inactive,inactive,inactive,,
c1ccc2ncccc2c1,inactive,inactive,inactive,inactive,inactive,inactive,inactive,inactive,inactive,inactive
O=Cc1ccccc1C=O,inactive,inactive,inactive,inactive,inactive,inactive,inactive,inactive,,6.16 µM (active)
CCCCCCCC/C=C\CCCCCCCC(=O)O,inactive,inactive,inactive,inactive,inactive,inactive,inactive,inactive,inactive,

SMILES,Potency [1],Potency [2],Potency [3],Potency [4],Potency [5],Potency [6],Potency [7],Potency [8],Potency [9],Potency [10]
Cc1ccc(C)c(O)c1,inactive,inactive,inactive,inactive,inactive,inactive,inactive,inactive,inactive,inactive
CC(=O)Oc1ccc(C(c2ccc(OC(C)=O)cc2)c2ccccn2)cc1,inactive,inactive,inactive,inactive,inactive,inactive,inactive,inactive,,
CCC(Cc1c(I)cc(I)c(N)c1I)C(=O)O (stereo unspecified),inactive,inactive,inactive,inactive,inactive,inactive,inactive,inactive,inactive,
O=S1(=O)CCCO1,inactive,inactive,inactive,inactive,inactive,inactive,inactive,inactive,inactive,inactive
Cc1ccc(N)c([N+](=O)[O-])c1,inactive,inactive,inactive,inactive,inactive,inactive,inactive,inactive,inactive,inactive
CC/C=C\C/C=C\C/C=C\CCCCCCCC(=O)O,inactive,inactive,inactive,inactive,inactive,inactive,inactive,inactive,,
O=C1CCc2ccccc2O1,inactive,inactive,inactive,inactive,inactive,inactive,inactive,inactive,inactive,inactive
O=C(O)c1cc(=O)[nH]c(=O)[nH]1,inactive,inactive,inactive,inactive,inactive,inactive,inactive,inactive,inactive,inactive
Cc1ccc(S(=O)(=O)O)cc1C,inactive,inactive,inactive,inactive,inactive,inactive,inactive,inactive,inactive,inactive
c1ccc2c(c1)ccc1ncccc12,inactive,inactive,inactive,inactive,inactive,inactive,inactive,inactive,inactive,inactive
Clc1ccc(Sc2cc(Cl)c(Cl)cc2Cl)cc1,inactive,inactive,inactive,inactive,inactive,inactive,inactive,inactive,inactive,inactive
ClC/C=C/CCl,inactive,inactive,inactive,inactive,inactive,inactive,inactive,inactive,,
C=CC(=O)OCCCC,inactive,inactive,inactive,inactive,inactive,inactive,inactive,inactive,inactive,inactive
C[N+](C)(C)CCO,inactive,inactive,inactive,inactive,inactive,inactive,inactive,inactive,,
CC(C)=CCO,inactive,inactive,inactive,inactive,inactive,inactive,inactive,,,
O=C1OC2(c3ccccc31)c1cc(I)c(O)c(I)c1Oc1c2cc(I)c(O)c1I,10 µM [fluorescent] (active) and 14.1 µM [fluorescent] (active) and 17.8 µM [fluorescent] (active),,12.6 µM [fluorescent] (active) and 8.91 µM [fluorescent] (active) and 15.8 µM [fluorescent] (active),11.2 µM [fluorescent] (active) and 17.8 µM [fluorescent] (active),11.2 µM [fluorescent] (active) and 17.8 µM [fluorescent] (active) and 15.8 µM [fluorescent] (active),11.2 µM [fluorescent] (active) [middle of 4 runs],inactive,,,
COc1cc([C@H]2Oc3cc([C@H]4Oc5cc(O)cc(O)c5C(=O)[C@@H]4O)ccc3O[C@@H]2CO)ccc1O,inactive,,inactive,inactive,inactive,inactive,inactive,inactive,inactive,inactive
Cc1ccc2c(c1)C(=O)OC2=O,inactive,,inactive,inactive,inactive,inactive,inactive,inactive,inactive,inactive
CC(=O)O[C@]1(C(C)=O)CC[C@H]2[C@@H]3C=C(Cl)C4=CC(=O)CC[C@]4(C)[C@H]3CC[C@@]21C,inactive,,inactive,inactive,inactive,inactive,inactive,inactive,,
CN1CCOCC1,inactive,,inactive,inactive,inactive,inactive,inactive,inactive,inactive,inactive
COC(=O)CC(=O)OC,inactive,inactive,inactive,inactive,inactive,inactive,inactive,,inactive,inactive
Brc1nc2ccccc2s1,inactive,inactive,inactive,inactive,inactive,inactive,inactive,,inactive,inactive
CC(=O)[C@@]1(O)CC[C@H]2[C@@H]3C[C@H](C)C4=CC(=O)C=C[C@]4(C)[C@@]3(F)[C@@H](O)C[C@@]21C,inactive,inactive,inactive,inactive,inactive,inactive,inactive,,12.9 nM [inconclusive] (active) and 3.5 nM (active),
Nc1cc(Cl)c(N)c(Cl)c1,inactive,,inactive,inactive,inactive,inactive,inactive,inactive,inactive,inactive
NCCS(=O)(=O)O,inactive,inactive,inactive,inactive,inactive,inactive,inactive,,inactive,inactive
